Assay outcomes from PubChem BioAssay.
The list is not random: actives were taken first. Their share in the collection is about 1.6%.
KCNQ2 inh = rat KCNQ2 potassium channel inhibitors, primary screen, cell-based, CHO-K1, FluxOR thallium flux, B-score; Potassium voltage-gated channel subfamily KQT member 2 (Rattus norvegicus), O88943; 20 min; hits give low values; B-score at 10 µM; 1.1% of 310,000 active; AID 2156, 2009;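 active = fluorescence ratio B-score at most minus 3 library SDs, with starting brightness B-score within 2 library SDs, cut at about -5.5 in these data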
KCNQ2 enhance = potentiators of rat KCNQ2 potassium channel | 0.54% of 310,000 active | CHO-K1 KCNQ2, FluxOR thallium flux fluorescence; hits give high values | Potassium voltage-gated channel subfamily KQT member 2 (Rattus norvegicus), O88943 | B-score at 10 µM | AID 2239, 2010;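 active = fluorescence ratio B-score at least 3 SD of library B-scores, with initial fluorescence B-score within 3 of them, cut at about 5.3 in these data; same plate scores as AID 2156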;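 note: B-score of peak minus minimum over baseline fluorescence ratio after K+ and Tl+ stimulus; positive B-score means potentiation of KCNQ2 with more thallium influx and brighter signal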
Kir21 confirm = mouse Kir2.1 channel blockers, retest, confirmation, cell-based, FluxOR thallium flux, duplicate | shares compounds with KCNQ2 enhance | Kir2.1-expressing cells, FluxOR thallium flux fluorescence; hits give low values | Tl flux remaining, % of negative control (hits give low values), % at 10 µM | 41% of 2,300 active | AID 2032, 2009;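 active = Primary-screen hit whose thallium flux fell at least 3 control SD below untreated wells in both duplicates, with normal baseline fluorescence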;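 note: 0% = blank wells without stimulus and 100% = stimulated no-compound controls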
Target sequence (P35561 whole entry, looked up): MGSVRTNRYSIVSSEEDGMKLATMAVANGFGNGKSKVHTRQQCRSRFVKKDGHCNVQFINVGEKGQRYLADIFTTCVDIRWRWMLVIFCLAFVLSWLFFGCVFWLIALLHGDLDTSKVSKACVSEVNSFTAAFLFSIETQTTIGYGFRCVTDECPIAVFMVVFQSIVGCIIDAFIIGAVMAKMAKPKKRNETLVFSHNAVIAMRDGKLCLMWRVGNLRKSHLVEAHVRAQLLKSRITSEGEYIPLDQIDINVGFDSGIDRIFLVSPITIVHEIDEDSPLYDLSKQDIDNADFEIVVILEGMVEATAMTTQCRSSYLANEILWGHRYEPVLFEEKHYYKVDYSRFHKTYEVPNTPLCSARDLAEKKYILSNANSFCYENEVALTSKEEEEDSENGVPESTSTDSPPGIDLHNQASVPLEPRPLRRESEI
HEK293 Tl flux = parental HEK293 activity in Kir2.1 inhibitor counter-screen. shares compounds with KCNQ2 enhance. parental HEK293 cells, FluxOR thallium flux fluorescence; 0% = unstimulated blank wells. FluxOR signal as % of negative control (100 = no effect), % at 10 µM. 19% of 2,300 active;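 active = dye signal at least 3 control SD above or below untreated wells in both duplicates, raw fluorescence within 3, either direction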;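 note: percent is based on the flux ratio of peak minus minimum fluorescence over baseline F0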
CHO-K1 ctr = nonspecific thallium flux increase in parental CHO-K1, confirmation, counter-screen for KCNQ2 potentiator project, cell-based, FluxOR thallium flux, duplicate | shares compounds with KCNQ2 enhance | parental CHO-K1 cells, FluxOR thallium flux fluorescence; zero = vehicle mean+3SD, 100% = vehicle-minus-blank window | activity increase over 3SD of controls, % at 10 µM | 43% of 1,200 active | AID 2282, 2010;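 active = signal rise of at least 3 SD above the untreated control mean, in both duplicate wells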;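 note: counter screen of KCNQ2 potentiator hits so any rise reflects channel-independent effects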
KCNQ1 sel pot = human KCNQ1 channel potentiation off-target, confirmation, selectivity assay for KCNQ2 potentiator project, cell-based, CHO, FluxOR thallium flux | activation over 3SD threshold, % at 10 µM | CHO KCNQ1 stable, FluxOR thallium flux fluorescence; beyond 3SD, as % of vehicle-control signal | shares compounds with KCNQ2 enhance | AID 2283, 2010 | 28% of 1,200 active;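 active = fluorescence ratio rise of at least 3 SD of vehicle wells above their mean, in both replicate wells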;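 note: 0% = vehicle mean plus 3 SD and 100% = vehicle minus unstimulated blank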
KCNQ2 pot conf = rat KCNQ2 channel potentiators, confirmation, cell-based, CHO, FluxOR thallium flux, duplicate. shares compounds with KCNQ2 enhance. CHO-KCNQ2 cells, FluxOR thallium flux fluorescence. potentiation, less the hit threshold, % at 10 µM. 68% of 1,200 active;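 active = fluorescence ratio rising 3 SD or more over the vehicle control mean in both replicates, plus primary screen hit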;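 note: peak minus minimum thallium fluorescence divided by baseline after K/Tl stimulus; 0% = vehicle mean plus 3 SD and 100% = vehicle minus unstimulated blank difference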
Kir2-1 sel = mouse Kir2.1 channel activation off-target, confirmation, selectivity assay for KCNQ2 potentiator project, cell-based, HEK293, FluxOR thallium flux; shares compounds with KCNQ2 enhance; HEK293 Kir2.1, FluxOR thallium flux fluorescence; activity over 3SD threshold, % at 10 µM; 2% of 1,200 active; AID 2345, 2010;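 active = fluorescence ratio rise of at least 3 SD above the vehicle-control mean, seen in both replicates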;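 note: 0% = vehicle mean plus 3 SD and 100% = vehicle minus no-stimulus blank window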
KCNQ2 W236L pot = potentiators of retigabine-insensitive KCNQ2 W236L, mechanism study for KCNQ2 potentiator project, cell-based, rat KCNQ2 W236L, CHO, automated patch clamp | shares compounds with KCNQ2 enhance | automated patch clamp current | current increase over 3SD of negative controls (%), hits give high values, % at 25 µM | 10% of 940 active | AID 2558, 2010;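 active = current increase at least 3 SD of the untreated controls above them in both duplicate recordings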
An asterisk follows results filed as active.

Screening COc1ccccc1N1CCN(S(=O)(=O)CCNC(=O)c2cc(=O)c3ccccc3o2)CC1 returned KCNQ2 inh inactive.
COc1cc(C(=O)OCC(=O)N2CCC(Cc3ccccc3)CC2)cc(OC)c1OC was read as KCNQ2 inh inactive, KCNQ2 enhance 5.6*, Kir21 confirm inactive, HEK293 Tl flux 67%*, CHO-K1 ctr -8, KCNQ1 sel pot -14, KCNQ2 pot conf 35*, Kir2-1 sel -50 and KCNQ2 W236L pot inactive.
Cc1ccc(NC(=O)[C@H](Cc2ccccc2)NC(=O)[C@@H]2Cc3ccccc3CN2)c(C)c1 was read as KCNQ2 inh inactive.
CCc1c(C)nc(SCC(=O)N2CCCCC2C)[nH]c1=O (centres undefined) was read as KCNQ2 inh inactive, KCNQ2 enhance 5.5*, Kir21 confirm inactive, HEK293 Tl flux inactive, CHO-K1 ctr 20*, KCNQ1 sel pot -16, KCNQ2 pot conf -26 and Kir2-1 sel -34.
CC(C)(C)c1ccc(C(=O)NNC(=O)c2cccc(Br)c2)cc1 was read as KCNQ2 inh inactive and KCNQ2 enhance 0.8.
`CCOC(=O)c1cc2occc2n1CC(=O)N1CCOCC1` gave KCNQ2 inh inactive.
Cc1ccc2cc(CN(CCN3CCOCC3)C(=O)NCc3ccccc3)c(=O)[nH]c2c1C was read as KCNQ2 inh inactive and KCNQ2 enhance 0.08.
For COc1ccc(C(OCC(O)CNCCc2ccccc2)c2ccc(OC)cc2)cc1 (centres undefined) the results were KCNQ2 inh inactive, Kir21 confirm 44%* and HEK293 Tl flux inactive.
Screening Cc1ccc(/C(=N/Nc2nc3ccccc3s2)C2=C(O)c3ccccc3C2=O)cc1 returned KCNQ2 inh inactive, KCNQ2 enhance 0.85, Kir21 confirm inactive and HEK293 Tl flux inactive.
`Oc1c(N=Nc2ccccn2)ccc2ccccc12` gave KCNQ2 inh inactive, KCNQ2 enhance 5.9*, Kir21 confirm inactive, HEK293 Tl flux inactive, CHO-K1 ctr 91*, KCNQ1 sel pot -14, KCNQ2 pot conf 28*, Kir2-1 sel -39 and KCNQ2 W236L pot inactive.
Screening O=C(N/N=C/c1ccccn1)c1cccc([N+](=O)[O-])c1 returned KCNQ2 inh inactive.
For Cc1cccc(CS(=O)(=O)c2ncc(Cl)c(C(=O)NCc3ccccc3)n2)c1 the results were KCNQ2 inh inactive.
For CCOC(=O)c1cnc(-n2nc(C)cc2C)nc1NC the results were KCNQ2 inh inactive and KCNQ2 enhance 0.03.
For O=C(CSc1nc2ccccc2nc1N1CCOCC1)N1CCN(c2ccccc2)CC1 the results were KCNQ2 inh inactive and KCNQ2 enhance 0.21.
`Cc1cccc(CC(=O)NC2CCCCCC2)c1` gave KCNQ2 inh inactive, KCNQ2 enhance 6.7*, Kir21 confirm inactive, HEK293 Tl flux inactive, CHO-K1 ctr -6, KCNQ1 sel pot -37, KCNQ2 pot conf 11*, Kir2-1 sel -34 and KCNQ2 W236L pot inactive.
CCCCCCCC[n+]1cccc2c3ccccc3ccc21 was read as KCNQ2 inh inactive and KCNQ2 enhance 0.04.
Screening Cc1cccc(C(=O)NNC2=C(C(=O)C(F)(F)F)CCC2)c1O returned KCNQ2 inh inactive, KCNQ2 enhance 6.6*, Kir21 confirm inactive, HEK293 Tl flux inactive, CHO-K1 ctr -7, KCNQ1 sel pot -16, KCNQ2 pot conf 33*, Kir2-1 sel -44 and KCNQ2 W236L pot inactive.
For O=C(CSc1nc2ccccc2[nH]1)N1CCCCC1 the results were KCNQ2 inh inactive and KCNQ2 enhance 0.33.
Screening Cc1cc(C)c2c(NC(=O)CCl)nn(C)c2n1 returned KCNQ2 inh inactive and KCNQ2 enhance 0.1.
Screening COC(=O)c1nc(NC(=S)NC(=O)c2cccs2)sc1C returned KCNQ2 inh inactive, KCNQ2 enhance 5.8*, Kir21 confirm inactive, HEK293 Tl flux 140%*, CHO-K1 ctr 5.0*, KCNQ1 sel pot -30, KCNQ2 pot conf -2, Kir2-1 sel -37 and KCNQ2 W236L pot inactive.
Screening CN(C)CC/C=C1/c2cc(F)ccc2Sc2ccc(Cl)cc21 returned KCNQ2 inh inactive, Kir21 confirm 25%* and HEK293 Tl flux inactive.
`Clc1ccc(-c2cc(C3CCNCC3)[nH]n2)cc1` gave KCNQ2 inh inactive, Kir21 confirm 38%* and HEK293 Tl flux inactive.
Cc1nn(-c2cccc(C(F)(F)F)c2)c(Cl)c1/C=N/Nc1cccc(C(=O)O)c1 was read as KCNQ2 inh inactive, KCNQ2 enhance 9.9*, Kir21 confirm inactive, HEK293 Tl flux inactive, CHO-K1 ctr -10, KCNQ1 sel pot 30*, KCNQ2 pot conf 98*, Kir2-1 sel -36 and KCNQ2 W236L pot 17%*.
For NC(=O)NC(=O)CSc1nc(-c2ccccc2)c(-c2ccccc2)n1CC1CCCO1 (centres undefined) the results were KCNQ2 inh inactive.
`COc1cc(-c2nc3ccccn3c2NCC2CCCO2)ccc1O` (centres undefined) gave KCNQ2 inh inactive and KCNQ2 enhance 0.81.
`Nc1ccc2c(c1)CCC2=O` gave KCNQ2 inh inactive and KCNQ2 enhance 0.01.
For COc1cccc(CC(=O)Nc2ccccc2C(=O)N2CCOCC2)c1 the results were KCNQ2 inh inactive and KCNQ2 enhance 0.29.
Screening COc1ccc(CNc2oc(COc3ccc(Cl)cc3)nc2C#N)cc1 returned KCNQ2 inh inactive.
